Numbering of substitutions follows the chain as printed.
Legend:
Experiment in all cases: PBM; 200 nM protein, PBS
Details in all cases: dsDNA, one strand shown
[1] = biological target: T1, SIX6 (Homo sapiens, UniProt O95475 114-200, L167I)
T1 sequence: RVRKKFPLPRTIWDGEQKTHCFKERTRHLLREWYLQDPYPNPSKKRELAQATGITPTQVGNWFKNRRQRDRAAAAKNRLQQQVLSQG

[2] = biological target: T2, SIX6 (Homo sapiens, UniProt O95475 114-200, L143V)
T2 sequence: T1 sequence with L30V, I54L

[3] = biological target: T3, SIX6 (Homo sapiens, UniProt O95475 114-200, H141N)
T3 sequence: T1 sequence with H28N, I54L

[4] = biological target: T4, SIX6 (Homo sapiens, UniProt O95475 114-200, T165P)
T4 sequence: T1 sequence with T52P, I54L

[5] = biological target: T5, SIX6 (Homo sapiens, UniProt O95475 114-200, L143I)
T5 sequence: T1 sequence with L30I, I54L

[6] = biological target: T6, SIX6 (Homo sapiens, UniProt O95475 114-200, T165G)
T6 sequence: T1 sequence with T52G, I54L

[7] = biological target: T7, SIX6 (Homo sapiens, UniProt O95475 114-200)
T7 sequence: T1 sequence with I54L

[8] = biological target: T8, SIX6 (Homo sapiens, UniProt O95475 114-200, T165A)
T8 sequence: T1 sequence with T52A, I54L

[9] = biological target: T9, SIX6 (Homo sapiens, UniProt O95475 114-200, L167V)
T9 sequence: T1 sequence with I54V

[10] = biological target: T10, SIX6 (Homo sapiens, UniProt O95475 114-200, T165I)
T10 sequence: T1 sequence with T52I, I54L

[11] = biological target: T11, SIX6 (Homo sapiens, UniProt O95475 114-200, L167M)
T11 sequence: T1 sequence with I54M

[12] = biological target: T12, SIX6 (Homo sapiens, UniProt O95475 114-200, L143M)
T12 sequence: T1 sequence with L30M, I54L

[13] = biological target: T13, SIX6 (Homo sapiens, UniProt O95475 114-200, T139Q)
T13 sequence: T1 sequence with T26Q, I54L

Sequence: ACGGATAG
- binding signal [1]: 10.1 upbm affinity estimate (log intensity, higher = more binding, comparable within an allelic series)
- binding signal [2]: 9.74 upbm affinity estimate (log intensity, higher = more binding, comparable within an allelic series)
- binding signal [3]: 10 upbm affinity estimate (log intensity, higher = more binding, comparable within an allelic series)
- binding signal [4]: 9.43 upbm affinity estimate (log intensity, higher = more binding, comparable within an allelic series)
- binding signal [5]: 9.74 upbm affinity estimate (log intensity, higher = more binding, comparable within an allelic series)
- binding signal [6]: 10 upbm affinity estimate (log intensity, higher = more binding, comparable within an allelic series)
- binding signal [7]: 10.2 upbm affinity estimate (log intensity, higher = more binding, comparable within an allelic series)

Sequence: ATATCACC
- binding signal [1]: 11.2 upbm affinity estimate (log intensity, higher = more binding, comparable within an allelic series)
- binding signal [3]: 11.1 upbm affinity estimate (log intensity, higher = more binding, comparable within an allelic series)
- binding signal [6]: 11.2 upbm affinity estimate (log intensity, higher = more binding, comparable within an allelic series)
- binding signal [8]: 11.1 upbm affinity estimate (log intensity, higher = more binding, comparable within an allelic series)
- binding signal [9]: 10.9 upbm affinity estimate (log intensity, higher = more binding, comparable within an allelic series)
- binding signal [10]: 10.9 upbm affinity estimate (log intensity, higher = more binding, comparable within an allelic series)

Sequence: AAGTATCT
- binding signal [1]: 10.5 upbm affinity estimate (log intensity, higher = more binding, comparable within an allelic series)
- binding signal [3]: 10.4 upbm affinity estimate (log intensity, higher = more binding, comparable within an allelic series)
- binding signal [11]: 10.2 upbm affinity estimate (log intensity, higher = more binding, comparable within an allelic series)
- binding signal [12]: 10.4 upbm affinity estimate (log intensity, higher = more binding, comparable within an allelic series)
- binding signal [5]: 9.98 upbm affinity estimate (log intensity, higher = more binding, comparable within an allelic series)
- binding signal [6]: 10.4 upbm affinity estimate (log intensity, higher = more binding, comparable within an allelic series)
- binding signal [13]: 10.6 upbm affinity estimate (log intensity, higher = more binding, comparable within an allelic series)
- binding signal [8]: 10.4 upbm affinity estimate (log intensity, higher = more binding, comparable within an allelic series)
- binding signal [9]: 10.3 upbm affinity estimate (log intensity, higher = more binding, comparable within an allelic series)
- binding signal [7]: 10.3 upbm affinity estimate (log intensity, higher = more binding, comparable within an allelic series)
- binding signal [10]: 10.3 upbm affinity estimate (log intensity, higher = more binding, comparable within an allelic series)

Sequence: CCGTATCA
- binding signal [1]: 11.1 upbm affinity estimate (log intensity, higher = more binding, comparable within an allelic series)
- binding signal [3]: 11.1 upbm affinity estimate (log intensity, higher = more binding, comparable within an allelic series)
- binding signal [6]: 11.1 upbm affinity estimate (log intensity, higher = more binding, comparable within an allelic series)
- binding signal [13]: 11.1 upbm affinity estimate (log intensity, higher = more binding, comparable within an allelic series)
- binding signal [8]: 11.1 upbm affinity estimate (log intensity, higher = more binding, comparable within an allelic series)
- binding signal [10]: 10.9 upbm affinity estimate (log intensity, higher = more binding, comparable within an allelic series)

Sequence: AGTATCAA
- binding signal [1]: 11.1 upbm affinity estimate (log intensity, higher = more binding, comparable within an allelic series)
- binding signal [3]: 11.1 upbm affinity estimate (log intensity, higher = more binding, comparable within an allelic series)
- binding signal [6]: 11.1 upbm affinity estimate (log intensity, higher = more binding, comparable within an allelic series)
- binding signal [8]: 11.1 upbm affinity estimate (log intensity, higher = more binding, comparable within an allelic series)

Sequence: CTATACTA
- binding signal [1]: 10.2 upbm affinity estimate (log intensity, higher = more binding, comparable within an allelic series)
- binding signal [3]: 10.1 upbm affinity estimate (log intensity, higher = more binding, comparable within an allelic series)
- binding signal [11]: 10.2 upbm affinity estimate (log intensity, higher = more binding, comparable within an allelic series)
- binding signal [6]: 10.2 upbm affinity estimate (log intensity, higher = more binding, comparable within an allelic series)
- binding signal [9]: 10.1 upbm affinity estimate (log intensity, higher = more binding, comparable within an allelic series)
- binding signal [7]: 10.2 upbm affinity estimate (log intensity, higher = more binding, comparable within an allelic series)
- binding signal [10]: 10.1 upbm affinity estimate (log intensity, higher = more binding, comparable within an allelic series)

Sequence: CTGATATC
- binding signal [1]: 11.1 upbm affinity estimate (log intensity, higher = more binding, comparable within an allelic series)
- binding signal [3]: 11 upbm affinity estimate (log intensity, higher = more binding, comparable within an allelic series)
- binding signal [12]: 10.9 upbm affinity estimate (log intensity, higher = more binding, comparable within an allelic series)
- binding signal [8]: 11 upbm affinity estimate (log intensity, higher = more binding, comparable within an allelic series)
- binding signal [9]: 10.9 upbm affinity estimate (log intensity, higher = more binding, comparable within an allelic series)
- binding signal [10]: 10.9 upbm affinity estimate (log intensity, higher = more binding, comparable within an allelic series)

Sequence: GGTGTCAA
- binding signal [1]: 10.4 upbm affinity estimate (log intensity, higher = more binding, comparable within an allelic series)
- binding signal [4]: 9.33 upbm affinity estimate (log intensity, higher = more binding, comparable within an allelic series)
- binding signal [11]: 9.85 upbm affinity estimate (log intensity, higher = more binding, comparable within an allelic series)
- binding signal [6]: 11.1 upbm affinity estimate (log intensity, higher = more binding, comparable within an allelic series)
- binding signal [8]: 11.1 upbm affinity estimate (log intensity, higher = more binding, comparable within an allelic series)

Sequence: AGGTGTCA
- binding signal [1]: 10.4 upbm affinity estimate (log intensity, higher = more binding, comparable within an allelic series)
- binding signal [11]: 9.88 upbm affinity estimate (log intensity, higher = more binding, comparable within an allelic series)
- binding signal [6]: 11.2 upbm affinity estimate (log intensity, higher = more binding, comparable within an allelic series)
- binding signal [13]: 11.1 upbm affinity estimate (log intensity, higher = more binding, comparable within an allelic series)
- binding signal [8]: 11.2 upbm affinity estimate (log intensity, higher = more binding, comparable within an allelic series)

Sequence: CGGTGTCA
- binding signal [1]: 10.3 upbm affinity estimate (log intensity, higher = more binding, comparable within an allelic series)
- binding signal [4]: 9.3 upbm affinity estimate (log intensity, higher = more binding, comparable within an allelic series)
- binding signal [11]: 9.76 upbm affinity estimate (log intensity, higher = more binding, comparable within an allelic series)
- binding signal [8]: 11.1 upbm affinity estimate (log intensity, higher = more binding, comparable within an allelic series)

Sequence: AGTTGTAT
- binding signal [1]: 10.2 upbm affinity estimate (log intensity, higher = more binding, comparable within an allelic series)
- binding signal [3]: 10.2 upbm affinity estimate (log intensity, higher = more binding, comparable within an allelic series)
- binding signal [11]: 10.1 upbm affinity estimate (log intensity, higher = more binding, comparable within an allelic series)
- binding signal [7]: 10.3 upbm affinity estimate (log intensity, higher = more binding, comparable within an allelic series)
- binding signal [10]: 10.2 upbm affinity estimate (log intensity, higher = more binding, comparable within an allelic series)
